Screens: PubChem BioAssay, several laboratories
The list is not random: actives were taken first. Their share in the collection is about 3.2%.
APOBEC3G inh = APOBEC3G (human) deaminase inhibition; Q9HC16; recombinant A3G, ssDNA deamination FAM/TAMRA fluorescence; inhibition, % at 20 µM; actives 0.28% (n = 330,000);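 active = inhibition of at least 40% at 20 µM, with no more than 30% in the related APOBEC3A deaminase screen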;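 also: plate controls were DMSO wells with A3G for no effect and wells lacking A3G enzyme for full effect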
AHR act = activates the human aryl hydrocarbon receptor; AHR-responsive luciferase reporter cells, luminescence; activation, % at 5 µM; P35869; actives 2.5% (n = 320,000); in the data active = activation above about 47%;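 also: 0% = vehicle wells and 100% = reference agonist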
A3A deaminase = human APOBEC3A DNA deaminase inhibition | recombinant A3A, FAM/TAMRA ssDNA deamination fluorescence | inhibition, % at 20 µM | actives 0.41% (n = 330,000);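 active = at least 40% inhibition at 20 µM here, with at most 30% in a related deaminase screen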;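 also: plate controls were A3A with DMSO for no effect and wells lacking A3A enzyme for full effect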
NTR1 ag = agonists of human neurotensin receptor NTR1 | AID 493036 | actives 0.17% (n = 330,000) | NTR1-U2OS beta-arrestin-GFP spot imaging, agonist mode | activation, % at 20 µM | P30989;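 active = activation at or above 40% of the spot to cytoplasm intensity ratio, with at least 20 cells analyzed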;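 also: 0% = DMSO without peptide and 100% = 100 nM NTR1 peptide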
Target sequence (P30989 whole entry, looked up): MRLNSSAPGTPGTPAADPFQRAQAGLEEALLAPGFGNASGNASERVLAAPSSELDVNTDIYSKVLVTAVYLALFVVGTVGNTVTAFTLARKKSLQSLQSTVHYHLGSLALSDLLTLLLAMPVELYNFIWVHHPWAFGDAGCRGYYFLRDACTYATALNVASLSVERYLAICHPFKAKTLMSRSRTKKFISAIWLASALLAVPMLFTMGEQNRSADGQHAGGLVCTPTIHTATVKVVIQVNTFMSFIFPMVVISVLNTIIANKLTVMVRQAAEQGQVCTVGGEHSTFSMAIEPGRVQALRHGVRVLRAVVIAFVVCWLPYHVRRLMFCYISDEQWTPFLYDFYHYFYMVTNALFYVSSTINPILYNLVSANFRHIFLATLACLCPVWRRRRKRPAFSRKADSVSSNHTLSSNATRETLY
AHR act confirm = human AHR activation, confirmation. shares compounds with AHR act. human cells, AHR-responsive luciferase reporter, luminescence. activation, % at 9 µM. actives 87% (n = 2,300); in the data active = activation above about 49%;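 also: HepG2 hepatoma cells carrying a DRE-driven firefly luciferase reporter; 0% = vehicle wells and 100% = reference agonist wells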
PXR act counter = counter-screen for AHR activators: human PXR activators; shares compounds with AHR act; cell-based PXR reporter, luciferase luminescence; activation, % at 11.6 µM; actives 88% (n = 2,300); in the data active = activation above about 11%;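 also: human hepatoma DPX-2 cells expressing full-length human PXR; 0% = DMSO and 100% = reference agonist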
Active calls of the source: *; . = no result given.

SMILES | APOBEC3G inh | AHR act | A3A deaminase | NTR1 ag | AHR act confirm | PXR act counter
O=C(O)c1ccc2c(c1)C(=O)N(c1cc([N+](=O)[O-])ccn1)C2=O | -6.3 | 4.7 | -2.7 | -0.2 | . | .
COCC(=O)Nc1c(C(=O)Nc2ccc3c(c2)OCO3)oc2ccccc12 | -10.2 | 134.4* | -5.7 | 2.7 | 100.0* | 47.8*
Cc1cc(C(=O)COC(=O)c2ccc[nH]c2=O)c(C)n1CCc1ccc(F)cc1 | -3.4 | 41.0 | -2.0 | -0.1 | . | .
Cc1cc(N2CCOCC2)nc2ccc(NC(=O)CCC(=O)N3CCN(c4cccc(C(F)(F)F)c4)CC3)cc12 | -10.2 | 12.2 | -4.3 | 9.0 | . | .
O=C(CN1CCCCC1)Nc1nnc(-c2ccccc2)s1 | -5.9 | 109.2* | -0.2 | 0.2 | 132.2* | 26.9*
O=C(OCCc1cc2ccccc2c(=O)o1)N1CCOCC1 | -0.1 | 11.5 | -0.4 | -1.7 | . | .
Cn1cc(C(=O)N/N=C/c2cccc([N+](=O)[O-])c2)c2ccccc21 | 2.8 | 98.7* | 2.1 | 2.8 | 41.2 | 19.3*
COc1ccc(C2=NCCn3nc4cc(C(F)(F)F)ccc4c32)cc1 | 2.7 | 79.8* | -3.1 | 1.9 | 69.2* | 41.6*
Cc1[nH]c2ccccc2c1C(=O)/C=C\c1ccccc1Cl | -2.3 | 156.8* | -0.8 | 10.8 | 112.4* | 77.9*
CC(=O)C1=C(C)NC(SCC(=O)c2ccc(Cl)cc2)=C(C#N)C1c1ccco1 (configuration not stated) | -1.8 | 25.7 | 4.0 | 5.1 | . | .
CCN1CCN(c2cc(C)nc(-c3ccccc3O)n2)CC1 | -0.9 | 25.0 | -2.7 | -0.4 | . | .
CC(=O)Nc1ccc(NC(=O)CN(c2ccc(F)cc2)S(=O)(=O)c2ccc3c(c2)OCCO3)cc1 | -1.0 | 6.4 | -1.5 | -1.2 | . | .
COc1ccccc1/C=C/C(=O)N1CCCC1 | 3.6 | 84.0* | 1.7 | 0.0 | 102.3* | 16.7*
Nc1nc(Nc2ccccc2Cl)cc(=O)[nH]1 | -9.7 | -0.9 | -3.3 | -3.2 | . | .
O=C(/C=C/c1ccco1)Nc1nc(-c2ccccc2)cs1 | 0.8 | 8.3 | 6.6 | 13.7 | . | .
Cc1ccc(SCC(=O)OC(C)C(=O)NC2CCCCC2C)c(C)c1 (configuration not stated) | -3.7 | 1.6 | -2.6 | 1.2 | . | .
Cc1nc(Cl)c2c(n1)NC1=C(O2)C(=O)CCC1 | -3.8 | 4.0 | -2.5 | -0.2 | . | .
Cn1c2ccccc2c(=O)c2ccc(NCCc3cccs3)cc21 | 22.1 | 110.6* | 5.6 | 9.3 | -1.7 | 112.5*
Cc1cccc(C(=O)OCC(=O)NN2C(=O)NC3(CCC(C)CC3)C2=O)c1O (configuration not stated) | -1.6 | 0.9 | 11.8 | 0.0 | . | .
O=C1C(Cl)=C(NCC2CCCO2)C(=O)N1CCc1ccccc1 (configuration not stated) | -3.3 | 92.4* | -1.0 | 1.6 | 90.8* | 65.3*
CCn1c(SCC(=O)Nc2ccc3c(c2)OCO3)nc2ccccc21 | -0.4 | 93.0* | -0.5 | -1.3 | 32.7 | 82.3*
COc1ccc(S(=O)(=O)Nc2c(NC3CCCCC3)c3ccccc3oc2=O)cc1OC | -1.8 | 1.5 | -1.4 | -0.1 | . | .
Cc1nn(-c2ccccc2)c(C)c1/C=N/Nc1nc2ccccc2[nH]1 | -2.5 | 181.4* | 1.2 | 0.6 | 33.9 | 25.5*
CCCCn1c(N)c(N(CC)C(=O)c2c(C)noc2C)c(=O)[nH]c1=O | 15.0 | -1.1 | -0.4 | 6.2 | . | .
O=C(NC(=S)NCCc1ccccc1)c1cccc(Cl)c1 | -2.0 | 124.3* | -1.5 | 3.5 | 138.8* | 18.8*
SMILES | APOBEC3G inh | AHR act | A3A deaminase | NTR1 ag | AHR act confirm | PXR act counter
Cc1c(=O)n(OCc2ccccc2)c2ccccc2[n+]1[O-] | -1.9 | 176.9* | -1.6 | -1.3 | 200.8* | 47.2*
COc1ccc(NC(=O)c2cc3ccccc3cc2OC)cc1 | -10.7 | 96.5* | -5.9 | 3.0 | 65.7* | 11.7*
COc1ccc(NC(=O)c2ccc(Cn3cc(Cl)cn3)cc2)cc1 | -8.3 | 8.8 | -0.9 | 0.2 | . | .
CC(=O)c1ccc(OCc2cc(C(=O)NCCc3ccc(Cl)cc3)no2)cc1 | -6.2 | 0.3 | -6.5 | -0.8 | . | .
CC1=NN(c2ccccc2)C(=O)/C1=C/c1cccs1 | -4.1 | 83.8* | -1.0 | 1.4 | 86.5* | 36.8*
O=[N+]([O-])c1ccc(-c2ccc(/C=N/Nc3nc(NCc4ccccc4)nc(N4CCOCC4)n3)o2)cc1 | -3.7 | 3.9 | 2.7 | -1.6 | . | .
COC(=O)Cc1ccc(NC(=S)N2CCN(CCO)CC2)cc1 | 1.3 | -0.6 | 1.5 | 1.1 | . | .
S=c1[nH]nc(-c2cc(-c3ccco3)[nH]n2)n1-c1ccccc1 | 20.0 | 88.4* | -2.9 | -0.3 | 96.4* | 18.2*
